Reference: PubChem BioAssay (NCATS)
Results filed as inconclusive are left out. The source made the active and inactive calls. Unless noted, calls follow the shape of the dose curve; as a rule, active = well fitted curve in the direction sought with a large enough effect; inconclusive = small, poorly fitted or top-dose-only effect, or another doubt; inactive = no such curve, though single readings can be large; an effect the other way counts as inactive or inconclusive.

Experiments:
[1] = qHTS to identify inhibitors of the type 1 interferon - major histocompatibility complex class I in skeletal muscle: primary screen against the NCATS Mechanism Interrogation Plate v5.0 (MIPE) Libary (AID 1347411);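 also: plate controls were vehicle for no effect and reference inhibitor for full effect; nearly all actives have a fitted effect of over 65% in size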
In short: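 Luminescence from CRISPR HiBit-tagged endogenous HLA-B in human myoblasts reported MHC class I level after 24 h of IFN-beta (4 ng/ml) plus compound. Compounds ran as 11-point 1:3 series, top 46 uM final.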

[2] = biological target: Glutathione peroxidase 1 (Homo sapiens) (UniProt P07203); experiment: Primary qHTS Assay for Inhibitors of Recombinant Selenoprotein Glutathione Peroxidase 1 (GPX1) (AID 1845191); also: nearly all actives have a fitted effect of over 65% in size
Sequence of Glutathione peroxidase 1 (Homo sapiens) (P07203 whole entry, looked up): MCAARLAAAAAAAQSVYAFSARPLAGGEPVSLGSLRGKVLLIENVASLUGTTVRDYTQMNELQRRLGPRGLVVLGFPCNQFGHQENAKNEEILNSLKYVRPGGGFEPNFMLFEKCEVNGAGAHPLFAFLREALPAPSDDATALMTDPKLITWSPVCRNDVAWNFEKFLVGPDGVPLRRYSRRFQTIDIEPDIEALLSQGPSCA
In short: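 GPX1 10 nM, GR 100 nM, GSH 1 mM, NADPH 0.5 mM, CHP 0.5 mM (final). 30-min cpd preincubation, RT. Ex340/Em450 read t=0, t=15 min.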

[3] = biological target: Phospholipid hydroperoxide glutathione peroxidase GPX4 (Homo sapiens) (UniProt P36969); experiment: Primary qHTS Assay for Inhibitors of Recombinant Selenoprotein Glutathione Peroxidase 4 (GPX4) (AID 1845192); conditions: outcome: dose series up to 50 µM unless noted; also: % is scaled to controls: 0 for no effect and ±100 for the full control effect; nearly all actives have a fitted effect of over 65% in size
Sequence of Phospholipid hydroperoxide glutathione peroxidase GPX4 (Homo sapiens) (P36969 whole entry, looked up): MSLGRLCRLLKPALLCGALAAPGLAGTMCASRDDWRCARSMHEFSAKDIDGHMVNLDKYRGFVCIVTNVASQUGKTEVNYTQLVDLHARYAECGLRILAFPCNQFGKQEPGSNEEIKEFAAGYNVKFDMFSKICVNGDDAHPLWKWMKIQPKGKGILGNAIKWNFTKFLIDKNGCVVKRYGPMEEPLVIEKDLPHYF
In short: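 qHTS, GR-coupled: GPX4 200 nM + cpd 30 min RT → GSH 1 mM, NADPH 0.5 mM, GR 100 nM → CHP 0.5 mM start; fluor 340/450 at t0 and t15 min; no-enzyme wells as control.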

[4] = qHTS drug screen for cell cycle checkpoint inhibitors in PARPi-resistant BRCA-mutant ovarian cancer cell lines. (AID 1963452; calls by dose curve); conditions: PEO1/OlaR viability, CellTiter-Glo luminescence, 96 h, stronger effect = lower value
In short: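 PEO1, PEO4 and PEO1/OlaR ovarian cancer cells, 600 per well, exposed 96 h at 37C to a dilution series. Viability read by CellTiter-Glo luminescence, normalized to DMSO and empty wells; activity summarized as Z-AUC.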

[5] = Primary qHTS for inhibitors of nuclear receptor binding SET domain protein 2 (NSD2) in an isogenic RCH-ACV NSD2 p.E1099K mutant (9B) (AID 1645876); also: nearly all actives have a fitted effect of over 70% in size; also: potency is read from the fitted curve at half-maximal effect
[6] = Primary qHTS for inhibitors of nuclear receptor binding SET domain protein 2 (NSD2) in an RCH-ACV wild type WT cells (2C) (AID 1645877); also: nearly all actives have a fitted effect of over 70% in size; also: potency is read from the fitted curve at half-maximal effect
[7] = qHTS assay to identify inhibitors of the type 1 interferon - major histocompatibility complex class I in skeletal muscle: Counter screen cell viability and HiBit confirmation (AID 1347412); conditions: iHSKM muscle cells + IFN-b, HiBiT or CellTiter-Glo, 24 h; for Potency: HiBiT; for activity change, negative = inhibition: Viability, at 45.9 µM (top of the series); also: potency is read from the fitted curve at half-maximal effect; as to activity change, negative = inhibition: % is scaled to controls: 0 for no effect and ±100 for the full control effect; as to all read-outs here: nearly all actives have a fitted effect of over 60% in size
In short: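 Human myoblast knock-in line, 4.0 ng/ml IFN-beta stimulation, 24 h compound treatment. Endpoints: HiBiT lytic luminescence (HLA-B level) and CellTiter Glo (ATP). Dosing 12 concentrations, 3-fold steps, 46 uM highest final.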

[8] = measured here: PEO1 parental Z-AUC

## CC1(C)SCCN(S(=O)(=O)c2ccc(OCC#CCO)cc2)[C@H]1C(=O)NO
[1]
  Potency: inactive
[2]
  Potency: inactive
[3]
  Potency: inactive
[4]
  Z-AUC: 0.823 (inactive)
[4]; [8]
  Z-AUC: 0.238
[4]; measured here: PEO4 Z-AUC
  Z-AUC: 0.33

## Cc1cc(O)c(-c2ccc([C@@H](C)CN)cc2)c2c1[nH]c(=O)c1sccc12
[5]
  Potency: inactive
[6]
  Potency: inactive
[2]
  Potency: inactive
[3]
  Potency: inactive
[4]
  Z-AUC: -2.55 (inactive)
[4]; [8]
  Z-AUC: -2.78
[4]; measured here: PEO4 Z-AUC
  Z-AUC: -2.98
[7]
  Potency: 39.4 nM (active)
  activity change, negative = inhibition: -14.1% (inactive)

## C[C@@H](O)[C@@H]1NC(=O)[C@H](CCCCN)NC(=O)[C@@H](Cc2c[nH]c3ccccc23)NC(=O)[C@H](Cc2ccccc2)NC(=O)[C@@H](NC(=O)[C@H](N)Cc2ccccc2)CSSC[C@@H](C(=O)N[C@H](CO)[C@@H](C)O)NC1=O
[1]
  Potency: inactive
[2]
  Potency: inactive
[4]
  Z-AUC: 0.896 (inactive)
[4]; [8]
  Z-AUC: 0.495
[4]; measured here: PEO4 Z-AUC
  Z-AUC: 0.728

## CO[C@@H]1[C@@H](O)[C@H](O)[C@@H](n2c3c(Cl)cccc3c3c4c(c5c6cccc(Cl)c6[nH]c5c32)C(=O)NC4=O)O[C@H]1CO
[5]
  Potency: 934 nM (active)
[6]
  Potency: 525 nM (active)
[2]
  Potency: inactive
[3]
  Potency: inactive
[4]
  Z-AUC: -0.593 (inactive)
[4]; [8]
  Z-AUC: -0.854
[4]; measured here: PEO4 Z-AUC
  Z-AUC: -0.743
[7]
  Potency: 4970 nM (active)
  activity change, negative = inhibition: -21.4% (inactive)

## COC(=O)N(CC(=O)O)Cc1cccc(OCc2nc(-c3ccc(Cl)cc3)oc2C)c1
[1]
  Potency: inactive
[4]
  Z-AUC: 1.24 (inactive)
[4]; [8]
  Z-AUC: -0.00269
[4]; measured here: PEO4 Z-AUC
  Z-AUC: 0.458
